This is an account of results in PubChem BioAssay (NCATS).

Values without a mark were called inactive. Activity calls are given as the source filed them. Calls follow the shape of the dose curve; as a rule, active = well fitted inhibition curve with a large enough effect; inconclusive = small, poorly fitted or top-dose-only effect; inactive = flat fitted curve, though single readings scatter.

The target of this assay is Luciferin 4-monooxygenase (Photinus pyralis) (UniProt P08659). The assay can be described thus: Primary firefly luciferase (FLuc) qHTS assay for identification of artifact compounds. (AID 1845220). Also: nearly all actives have a fitted effect of over 60% in size.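 As to activity change, negative = inhibition: plate controls were DMSO vehicle for no effect and no enzyme for full effect.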 As to conditions: purified firefly luciferase, luminescence, 5 min; series mostly up to 54.1 µM; activity change, negative = inhibition: at the top concentration. The gist of the method: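 Cell-free, 1536-well qHTS. Buffer pH 7.6 with 0.01% Tween-20 and 0.05% BSA; 10 uM D-luciferin, 10 uM ATP; 10 nM P. pyralis luciferase; luminescence after 5 min.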
In general terms: Quantitative high-throughput screening tests each substance at several concentrations.
As for `CC1=C2[C@@H]([C@H](C)CC[C@H]2/C=C(\C)C(=O)O)[C@H](O)C1`, the result was inactive. `CC(C)=CCC/C(C)=C/CC/C(C)=C/CC[C@]1(C)CCc2cc(O)cc(C)c2O1`: the “activity change, negative = inhibition” value is 1.26% [at 25.7 µM].

Take `COc1cc(/C=C/C(=O)OC[C@H]2O[C@H](O[C@]3(CO)O[C@H](CO)[C@@H](O)[C@@H]3O)[C@H](O)[C@@H](O)[C@@H]2O)cc(OC)c1O`: the “activity change, negative = inhibition” value is -4.42% [at 25.7 µM]. Consider `C=C(C)[C@@H]1CC[C@](C)(O)[C@@H](OC(=O)c2ccccc2)C1`, for which the “activity change, negative = inhibition” value is 2.99%. Same read-out and setting: under `C=CC1(C)C=C2C(O)CC3C(C)(C(=O)O)CCCC3(C)C2CC1` (configuration not stated) stands 0.543%.

As to `CC1(C)CCC(C)(C)c2cc([C@@H](O)C(=O)Nc3ccc(C(=O)O)cc3F)ccc21`, the compound was called inactive.

For the compound `CCCn1cnc2c(NCc3ccccc3)nc(N[C@H](CC)CO)nc21`, the compound was called inactive. In the case of `C=CCc1ccc(O[C@@H]2O[C@H](CO[C@@H]3O[C@@H](C)[C@H](O)[C@@H](O)[C@H]3O)[C@@H](O)[C@H](O)[C@H]2O)cc1`, the “activity change, negative = inhibition” value was -0.976% [at 25.7 µM].

For the compound `CC1=C(C)C(=O)OC(C(C)C2C(O)CC3C4C5OC5C5(O)CC(OC6OC(CO)C(O)C(O)C6O)CC(O)C5(C)C4CCC32C)C1` (configuration not stated), the “activity change, negative = inhibition” value is 1.41% [at 25.7 µM].

In the case of `COC(=O)[C@]12C(=O)C(C)=C(O)[C@@]1(C)C(C)=CC1[C@@]34CC[C@@H](OC(C)=O)C(C)(C)C3[C@H](C[C@]12C)OC4=O` (some centres not stated), the “activity change, negative = inhibition” value is 2.61% [at 25.7 µM]. On to `CCCCS(=O)(=O)Nc1ncnc(OCCOc2ncc(Br)cn2)c1-c1ccc(Br)cc1`, for which the outcome was inactive. In the case of `CC(C)(O)c1ccc2c(c1)C(=O)CC1[C@](C)(CO)CCC[C@]21C` (some centres not stated), the “activity change, negative = inhibition” value is 4.46%. For the compound `COc1cc(C/C(=C/NC(C)=O)N(CC(=O)Cc2ccccc2)C(C)=O)cc2c1OCO2`, the “outcome” value is “inactive [at 25.7 µM]”. The same measure, in the same setting: the entry for `CC(C)=CCCC1(C)Oc2cc3c(c4c2C2C(O4)C(C)(O)CCC21)CN(C(CCC(=O)O)C(=O)O)C3=O` (configuration not stated) is “inactive [at 25.7 µM]”. Turning to `CC(/C=C/C1(O)C2(C)COC1(C)CC(=O)C2)O[C@@H]1O[C@H](CO)[C@@H](O)[C@H](O)[C@H]1O` (some centres not stated), the “activity change, negative = inhibition” value was 3.4% [at 25.7 µM]. Consider `C[C@@H]1CC[C@]2(C)C3(C)CC[C@@]2(OC3=O)[C@@]12C[C@H](c1ccoc1)OC2=O`, for which the call was inactive. In the case of `Cc1coc2c1CC1OC1(C)CCC1OC1(C)C2` (configuration not stated), the “activity change, negative = inhibition” value is 0.63%.

Consider `CC1(C)CC[C@]2(C(=O)O)CC[C@]3(C)C(=CCC4[C@@]5(C)C[C@@H](O)[C@H](O)C(C)(C)C5CC[C@]43C)[C@@H]2[C@@H]1O` (some centres not stated), for which the “activity change, negative = inhibition” value was -3.61% [at 25.7 µM]. For the compound `COC(=O)[C@@]1(C)CC[C@]2(C(=O)O[C@@H]3O[C@H](CO)[C@@H](O)[C@H](O)[C@H]3O)CC[C@]3(C)C(=CCC4[C@@]5(C)CC[C@H](O[C@@H]6O[C@H](C(=O)O)[C@@H](O)[C@H](O)[C@H]6O)C(C)(C)C5CC[C@]43C)[C@@H]2C1` (some centres not stated), the activity change, negative = inhibition was -8.19% [at 11.6 µM]. As to `COc1cc(N2CCC(N(C)C)CC2)ccc1Nc1ncc(Cl)c(Nc2ccccc2P(C)(C)=O)n1`, the call was inactive. As for `C=C1CCC2C(C)(C)C(O)CCC2(C)C1CCC(C)CCOC(=O)CCC(=O)O` (configuration not stated), the “activity change, negative = inhibition” value was 4.56% [at 25.7 µM]. Still for that read-out and setting: the figure for `Cc1cc(Nc2ncc(Cl)c(Nc3ccccc3S(=O)(=O)C(C)C)n2)c(OC(C)C)cc1C1CCNCC1` is 1.67%. For `C=C1CC2(C(=O)O)CC1CCC2C1(C)CCCC2(C)C(=O)OC(O)C21` (configuration not stated), the “activity change, negative = inhibition” value was -4.53%.

On to `COc1ccc(C(=O)O[C@H]2CC(C)=CC[C@@]3(C)[C@@H](OC(C)=O)C[C@@](O)(C(C)C)[C@H]23)cc1`, for which the “activity change, negative = inhibition” value was 1.42% [at 25.7 µM].

Take `C=C(C)C(C)C1OC23CC4(CO2)C(CCC2C5(C)CCC(OC6OCC(O)C(OC7OC(CO)C(O)C(OC8OCC(O)C(O)C8O)C7O)C6OC6OC(CO)C(O)C6O)C(C)(C)C5CCC24C)C3C(C)(O)C1OC(C)=O` (configuration not stated): the outcome was “inactive [at 11.6 µM]”. Consider `CC1CCC(=O)CC(O)C(O)CC(=O)O1` (configuration not stated), for which the “activity change, negative = inhibition” value was 4.7%. Turning to `CCOc1ccc(C(Nc2ccccn2)c2ccc3ccc(C)nc3c2O)cc1C` (configuration not stated), the compound was called inactive. As to `C=CCc1ccc(O[C@@H]2O[C@H](CO)[C@@H](O)[C@H](O)[C@H]2O)c(OC)c1`, the “activity change, negative = inhibition” value is 2.69%.

Regarding `O=C(O)C[C@H]1CCC(=O)[C@@H]1C/C=C\CCOC1OC(CO)C(O)C(O)C1O` (some centres not stated), the result was inactive.

In the case of `OCCc1ccc(O[C@@H]2O[C@H](CO)[C@@H](O)[C@H](O)[C@H]2O)c(O)c1`, the result was inactive. In the case of `C[C@@H]1CC[C@]2(C(=O)O[C@@H]3O[C@H](CO)[C@@H](O)[C@H](O)[C@H]3O)CC[C@]3(C)C(=CCC4[C@@]5(C)C[C@@H](O)[C@H](O)C(C)(C)C5CC[C@]43C)C2[C@]1(C)O` (some centres not stated), the “activity change, negative = inhibition” value is 2.61% [at 25.7 µM]. Turning to `COc1cccc2c1CCC[C@H]2CN(C)CCc1ccc2ccoc2c1`, the “activity change, negative = inhibition” value was 3.25%.
